Results as given in PubChem BioAssay.
Inconclusive results are not listed. Active and inactive are the calls of the source. Unless noted, the rule behind the calls is not given here.

Tests used:
[1] = stimulators of insulin release from INS-1E, primary screen, cell-based, 5 mM glucose, NPC library (AID 1117329;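 active = compound raises insulin release from rat beta cells at 5 mM glucose, no numeric limit stated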); details: rat INS-1E insulin secretion, at 10 µM, stronger effect = higher value
[2] = growth inhibition of GSK3B-pretreated HCT116 cells – cell-based, CellTiter-Glo, 0.2 to 20 µM (AID 1117336;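 active = compounds lowering colon cancer cell viability after pretreatment blocking the GSK3B kinase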); details: HCT116 viability after GSK3B inhibitor, at 20 µM, stronger effect = higher value
[3] = inhibition of endothelial tube formation, primary screen, imaging, VEGF stimulated, CD31 staining, tube area, NPC library (AID 1117340;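 active = compound that reduces growth-factor-driven endothelial tube area in a mixed cell culture, no cutoff stated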); details: VEGF-stimulated ADSC/ECFC co-culture, at 10 µM, stronger effect = higher value
[4] = GLP1 release stimulators, primary, NCI-H716, NPC library (AID 1117341;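 active = compound raises GLP1 secretion from the human gut endocrine cells, with no numeric limit stated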); details: NCI-H716 cells, at 10 µM, stronger effect = higher value
[5] = HCT116 colon cancer cell growth inhibition, primary screen, CellTiter-Glo luminescence, NPC library (AID 1117342;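 active = compounds that lower survival of HCT116 colon cancer cells in the luminescence readout, no numeric limit stated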); details: at 20 µM (top of the series)
[6] = reduced SW480 viability measured with CellTiter-Glo, NPC library, primary (AID 1117343;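 active = compounds that lower viability of the colon cancer cells in the luminescence readout, with no numeric limit stated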); details: CellTiter-Glo luminescence; at 20 µM (top of the series)
[7] = NPC library primary testing for decreased DLD-1 cell viability via CellTiter-Glo (AID 1117346;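 active = compounds that lower survival of DLD-1 colon cancer cells in the luminescence readout, no cutoff given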); details: DLD-1 viability, CellTiter-Glo luminescence; at 20 µM (top of the series)
[8] = modulation of C. elegans fzo-1 (AID 1259413);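 note: fzo-1 mutant C. elegans worms in liquid wells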; details: C. elegans fzo-1 modulator screen, mean read-out; stronger effect = higher value
[9] = EMT-state selective cytotoxicity in co-culture – imaging, PC-3E GFP, TEM4-18 mCherry, primary screen (AID 1345086;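 active = compounds killing one labelled cell type while sparing the other, by normalised counts and ratio limits, not self-fluorescent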;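 for all read-outs here: cells exposed to compound for 72 h before imaging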;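 for red/green cell ratio (normalised): normalised mesenchymal count divided by normalised epithelial count so high means epithelial killing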); details: PC-3E GFP / TEM4-18 mCherry co-culture, imaging cell counts, at 1 µM; for red/green cell ratio (normalised): actives lie on both sides, counts scaled to control wells, 1 = unselective
[10] = viability loss in pontine glioma line – cell-based, SU-DIPG-XIII, MIPE4.0, CellTiter-Glo, qHTS, dose response (AID 1347061; cut-off not given, nearly all actives have AC50 up to about 37 µM;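 note: cells exposed to compound for 48 hours before readout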); details: CellTiter-Glo ATP luminescence
[11] = viability loss in pontine glioma line – cell-based, JHH-DIPG-1, MIPE4.0, CellTiter-Glo, qHTS, dose response (AID 1347062; cut-off not given, nearly all actives have AC50 up to about 27 µM;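 for AC50: cells exposed to compound for two days before readout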); details: JHH-DIPG-1 viability, CellTiter-Glo ATP luminescence
[12] = viability loss in pontine glioma line – cell-based, SU-DIPG-IV, MIPE4.0, CellTiter-Glo, qHTS, dose response (AID 1347063; cut-off not given, nearly all actives have AC50 up to about 30 µM;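 note: compound exposure lasted 48 hours before the viability readout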); details: CellTiter-Glo ATP luminescence
[13] = viability loss in pontine glioma line – cell-based, SU-DIPG-XVII, MIPE5.0, CellTiter-Glo, qHTS, dose response (AID 1347060; cut-off not given, nearly all actives have AC50 up to about 26 µM); details: CellTiter-Glo ATP luminescence
[14] = viability loss in pontine glioma line – cell-based, SU-DIPG-XIII, MIPE5.0, CellTiter-Glo, qHTS, dose response (AID 1347064; cut-off not given, nearly all actives have AC50 up to about 23 µM); details: CellTiter-Glo ATP luminescence
[15] = tested on: Aerobactin synthetase IucA (Klebsiella pneumoniae); assay: inhibition of K. pneumoniae IucA enzyme – biochemical, Tocris library, absorbance (AID 1345561); details: purified IucA enzyme assay, absorbance (OD) read-out; stronger effect = lower value;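 tested at 8 µM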;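 note: 100% = enzyme without compound and 0% = no enzyme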
[16] = measured here: epithelial PC-3E GFP cell survival
[17] = measured here: mesenchymal TEM4-18 mCherry cell survival

Row | SMILES | insulin secretion stimulation [1] | viability decrease [2] | tube area decrease [3] | GLP1 secretion stimulation [4] | inhibition of viability [5] | viability decrease (inhibition) [6] | viability decrease (inhibition) [7] | mean signal [8] | red/green cell ratio (normalised) [9] | normalised cell number [9, 16] | normalised cell number [9, 17] | outcome [10] | outcome [11] | outcome [12] | outcome [13] | AC50 [11] | AC50 [12] | outcome [14] | remaining activity [15] | AC50 [10]
1 | CC(c1cc2ccccc2s1)N(O)C(N)=O (configuration not stated) | -0.1% (inactive) | -6.5% (inactive) | -39.9% (inactive) | -1.4% (inactive) | -15.9% (inactive) | 9.4% (inactive) | -3.8% (inactive) | 255 (inactive) | 0.83 (inactive) | 1.22 | 1.01 | inactive | inactive | inactive |  |  |  |  |  | 
2 | Nc1nc2c(ncn2COC(CO)CO)c(=O)[nH]1 | 0% (inactive) | -10.4% (inactive) | -6.4% (inactive) | -2% (inactive) | 4.7% (inactive) | -10.2% (inactive) | -8.6% (inactive) | 268 (inactive) | 1.03 (inactive) | 1.04 | 1.07 |  |  |  | inactive | 16.6 µM (active) | 20.9 µM (active) |  |  | 
3 | CNNCc1ccc(C(=O)NC(C)C)cc1 | 0.5% (inactive) | -8.6% (inactive) | 0.7% (inactive) | -0.6% (inactive) | -1.9% (inactive) | 5.8% (active) | -10.5% (inactive) | 227 (inactive) | 1.09 (inactive) | 0.95 | 1.03 | inactive | inactive |  | inactive |  |  | inactive |  | 
4 | Nc1ccn([C@H]2CC[C@@H](CO)O2)c(=O)n1 | -0.3% (inactive) | 6.9% (inactive) | -2.2% (inactive) | 1.4% (inactive) | -1.1% (inactive) | -0.9% (inactive) | 8.55% (inactive) | 305 (inactive) | 0.76 (inactive) | 1.16 | 0.88 |  |  | inactive |  |  |  |  |  | 
5 | O=C(O)CCNC(=O)c1ccc(N=Nc2ccc(O)c(C(=O)O)c2)cc1 | 5.4% (inactive) | 5.2% (inactive) | 11.5% (inactive) | 1.6% (inactive) | 6.1% (inactive) | 57.8% (active) | 6.7% (inactive) | 240 (inactive) | 1.02 (inactive) | 1.19 | 1.21 | inactive | inactive |  | inactive |  |  | inactive |  | 
6 | CN(CCCN1c2ccccc2CCc2ccccc21)CC(=O)c1ccc(Cl)cc1 | 10.9% (inactive) | 6.7% (inactive) | 29.2% (inactive) | 4.6% (inactive) | 33.2% (inactive) | 84.8% (active) | 39% (inactive) | 194 (inactive) |  |  |  |  |  |  |  |  |  |  | 113% (inactive) | 
7 | CCCc1nc(C)c2c(=O)[nH]c(-c3cc(S(=O)(=O)N4CCN(CC)CC4)ccc3OCC)nn12 | -0.4% (inactive) | -11.4% (inactive) | -2.1% (inactive) | 0.1% (inactive) | 23.1% (inactive) | 14.2% (inactive) | -13.5% (inactive) | 298 (inactive) | 0.94 (inactive) | 1.1 | 1.03 |  |  |  | inactive | 18.7 µM (active) | 4.18 µM (active) | inactive |  | 13.2 µM (active)
8 | CC(C)c1nc(CN(C)C(=O)N[C@H](C(=O)N[C@@H](Cc2ccccc2)C[C@H](O)[C@H](Cc2ccccc2)NC(=O)OCc2cncs2)C(C)C)cs1 | 0.2% (inactive) | 33.5% (inactive) | -13.5% (inactive) | -0.8% (inactive) | 67.7% (active) | 4.9% (inactive) | 19.4% (inactive) | 246 (inactive) | 1.06 (inactive) | 1.14 | 1.21 | inactive | inactive |  |  |  |  |  |  | 
9 | COC1=C(OC)C(=O)C(CCCCCCCCCCO)=C(C)C1=O | 2.2% (inactive) | 118% (active) | 66.9% (active) | 2.2% (inactive) | 94.2% (active) | 120% (active) | 82.7% (active) | 254 (inactive) | 0.83 (inactive) | 1.18 | 0.98 |  |  |  | inactive |  |  |  |  | 
10 | CC(=O)Oc1ccccc1C(=O)Nc1ncc([N+](=O)[O-])s1 | -1.8% (inactive) | 106% (active) | 110% (active) | 2.9% (inactive) | 107% (active) | 120% (active) | 95.2% (active) | 256 (inactive) | 0.75 (inactive) | 1.31 | 0.98 |  |  |  |  | 38.2 µM (active) | 34 µM (active) |  |  | 27 µM (active)
11 | Cc1[nH]c(=O)c(C#N)cc1-c1ccncc1 | 0.8% (inactive) | -19.7% (inactive) | 4% (inactive) | 0% (inactive) | 16.6% (inactive) | -4.9% (inactive) | -6.1% (inactive) | 234 (inactive) | 1.2 (inactive) | 1.05 | 1.26 |  |  |  | inactive |  |  |  |  | 
12 | COc1ccccc1OCC(O)CN1CCN(CC(=O)Nc2c(C)cccc2C)CC1 (configuration not stated) | 0.8% (inactive) | -14.5% (inactive) | 0.2% (inactive) | 2.2% (inactive) | 9.23% (inactive) | -16.2% (inactive) | -14.6% (inactive) | 263 (inactive) | 0.78 (inactive) | 1.24 | 0.96 | inactive | inactive | inactive | inactive |  |  | inactive |  | 
